According to the supplement of paper PMC10849652:
Targets with a hit are over-represented here; the source holds about 7,900 in all. About 0.6% of all pairs of compound and target were hits. Values without a mark were called inactive.

Chain of UniProt P54619 (P54619 whole entry, looked up): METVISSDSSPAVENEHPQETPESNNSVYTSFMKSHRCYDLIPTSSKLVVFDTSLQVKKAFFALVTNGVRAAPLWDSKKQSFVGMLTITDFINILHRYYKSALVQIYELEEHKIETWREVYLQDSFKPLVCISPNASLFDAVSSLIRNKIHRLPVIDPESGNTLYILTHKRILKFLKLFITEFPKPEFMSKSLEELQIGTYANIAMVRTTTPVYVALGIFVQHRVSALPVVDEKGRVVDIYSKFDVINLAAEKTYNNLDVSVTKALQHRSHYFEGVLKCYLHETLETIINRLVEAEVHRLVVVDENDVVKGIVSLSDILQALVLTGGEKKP
Chain of UniProt P09874 (P09874 whole entry, looked up): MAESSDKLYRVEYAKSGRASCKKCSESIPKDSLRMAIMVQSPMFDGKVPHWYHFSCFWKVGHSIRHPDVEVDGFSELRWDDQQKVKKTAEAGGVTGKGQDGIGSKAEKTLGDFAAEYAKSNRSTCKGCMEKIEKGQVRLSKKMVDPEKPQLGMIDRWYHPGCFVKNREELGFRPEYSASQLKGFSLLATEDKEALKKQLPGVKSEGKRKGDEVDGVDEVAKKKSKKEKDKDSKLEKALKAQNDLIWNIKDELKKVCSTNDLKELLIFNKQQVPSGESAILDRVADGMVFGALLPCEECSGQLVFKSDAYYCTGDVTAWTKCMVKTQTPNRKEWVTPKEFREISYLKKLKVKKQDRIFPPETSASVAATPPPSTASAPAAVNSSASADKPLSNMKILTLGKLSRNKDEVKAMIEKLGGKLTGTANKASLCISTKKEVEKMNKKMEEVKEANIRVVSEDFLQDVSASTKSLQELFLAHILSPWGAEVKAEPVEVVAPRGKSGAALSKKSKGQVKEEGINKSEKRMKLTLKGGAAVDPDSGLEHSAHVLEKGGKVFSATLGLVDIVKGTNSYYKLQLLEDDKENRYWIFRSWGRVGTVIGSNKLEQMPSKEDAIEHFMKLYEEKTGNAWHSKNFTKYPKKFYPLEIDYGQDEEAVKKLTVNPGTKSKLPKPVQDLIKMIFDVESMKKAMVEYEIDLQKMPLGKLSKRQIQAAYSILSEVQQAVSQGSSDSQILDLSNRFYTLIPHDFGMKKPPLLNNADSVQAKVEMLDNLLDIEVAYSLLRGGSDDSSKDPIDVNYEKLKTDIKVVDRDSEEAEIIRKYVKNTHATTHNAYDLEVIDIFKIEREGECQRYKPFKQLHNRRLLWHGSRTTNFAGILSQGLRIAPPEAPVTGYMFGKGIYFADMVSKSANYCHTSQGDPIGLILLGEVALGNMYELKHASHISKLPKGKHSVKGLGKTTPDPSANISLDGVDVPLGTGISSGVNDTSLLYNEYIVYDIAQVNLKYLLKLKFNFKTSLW
Chain of UniProt O14974 (O14974 whole entry, looked up): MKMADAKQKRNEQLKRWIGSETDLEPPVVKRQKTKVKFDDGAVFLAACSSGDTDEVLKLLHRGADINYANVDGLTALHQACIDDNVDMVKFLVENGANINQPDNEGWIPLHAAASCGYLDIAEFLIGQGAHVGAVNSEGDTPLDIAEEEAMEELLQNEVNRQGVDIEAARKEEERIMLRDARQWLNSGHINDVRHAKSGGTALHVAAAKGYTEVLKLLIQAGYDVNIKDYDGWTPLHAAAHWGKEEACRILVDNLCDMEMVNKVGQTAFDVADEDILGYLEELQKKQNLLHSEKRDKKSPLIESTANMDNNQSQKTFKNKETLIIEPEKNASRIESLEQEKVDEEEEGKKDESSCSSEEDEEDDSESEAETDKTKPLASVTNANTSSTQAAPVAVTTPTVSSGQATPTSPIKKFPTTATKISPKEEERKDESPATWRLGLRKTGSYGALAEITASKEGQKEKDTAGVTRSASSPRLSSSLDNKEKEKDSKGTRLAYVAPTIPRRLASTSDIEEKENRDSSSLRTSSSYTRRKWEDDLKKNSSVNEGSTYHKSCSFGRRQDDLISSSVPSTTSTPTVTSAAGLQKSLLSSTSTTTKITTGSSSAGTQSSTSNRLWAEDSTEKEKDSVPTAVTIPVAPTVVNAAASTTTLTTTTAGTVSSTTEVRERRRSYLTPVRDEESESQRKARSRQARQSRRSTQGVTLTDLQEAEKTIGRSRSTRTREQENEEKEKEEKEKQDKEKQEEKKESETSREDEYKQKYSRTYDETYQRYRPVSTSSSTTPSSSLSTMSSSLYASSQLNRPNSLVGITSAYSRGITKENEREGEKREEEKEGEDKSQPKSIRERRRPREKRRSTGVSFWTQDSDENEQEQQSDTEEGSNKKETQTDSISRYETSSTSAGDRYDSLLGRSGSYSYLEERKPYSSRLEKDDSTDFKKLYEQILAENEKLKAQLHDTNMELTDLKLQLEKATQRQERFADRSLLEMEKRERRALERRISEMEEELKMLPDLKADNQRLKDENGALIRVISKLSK
Chain of UniProt O95602 (O95602 whole entry, looked up): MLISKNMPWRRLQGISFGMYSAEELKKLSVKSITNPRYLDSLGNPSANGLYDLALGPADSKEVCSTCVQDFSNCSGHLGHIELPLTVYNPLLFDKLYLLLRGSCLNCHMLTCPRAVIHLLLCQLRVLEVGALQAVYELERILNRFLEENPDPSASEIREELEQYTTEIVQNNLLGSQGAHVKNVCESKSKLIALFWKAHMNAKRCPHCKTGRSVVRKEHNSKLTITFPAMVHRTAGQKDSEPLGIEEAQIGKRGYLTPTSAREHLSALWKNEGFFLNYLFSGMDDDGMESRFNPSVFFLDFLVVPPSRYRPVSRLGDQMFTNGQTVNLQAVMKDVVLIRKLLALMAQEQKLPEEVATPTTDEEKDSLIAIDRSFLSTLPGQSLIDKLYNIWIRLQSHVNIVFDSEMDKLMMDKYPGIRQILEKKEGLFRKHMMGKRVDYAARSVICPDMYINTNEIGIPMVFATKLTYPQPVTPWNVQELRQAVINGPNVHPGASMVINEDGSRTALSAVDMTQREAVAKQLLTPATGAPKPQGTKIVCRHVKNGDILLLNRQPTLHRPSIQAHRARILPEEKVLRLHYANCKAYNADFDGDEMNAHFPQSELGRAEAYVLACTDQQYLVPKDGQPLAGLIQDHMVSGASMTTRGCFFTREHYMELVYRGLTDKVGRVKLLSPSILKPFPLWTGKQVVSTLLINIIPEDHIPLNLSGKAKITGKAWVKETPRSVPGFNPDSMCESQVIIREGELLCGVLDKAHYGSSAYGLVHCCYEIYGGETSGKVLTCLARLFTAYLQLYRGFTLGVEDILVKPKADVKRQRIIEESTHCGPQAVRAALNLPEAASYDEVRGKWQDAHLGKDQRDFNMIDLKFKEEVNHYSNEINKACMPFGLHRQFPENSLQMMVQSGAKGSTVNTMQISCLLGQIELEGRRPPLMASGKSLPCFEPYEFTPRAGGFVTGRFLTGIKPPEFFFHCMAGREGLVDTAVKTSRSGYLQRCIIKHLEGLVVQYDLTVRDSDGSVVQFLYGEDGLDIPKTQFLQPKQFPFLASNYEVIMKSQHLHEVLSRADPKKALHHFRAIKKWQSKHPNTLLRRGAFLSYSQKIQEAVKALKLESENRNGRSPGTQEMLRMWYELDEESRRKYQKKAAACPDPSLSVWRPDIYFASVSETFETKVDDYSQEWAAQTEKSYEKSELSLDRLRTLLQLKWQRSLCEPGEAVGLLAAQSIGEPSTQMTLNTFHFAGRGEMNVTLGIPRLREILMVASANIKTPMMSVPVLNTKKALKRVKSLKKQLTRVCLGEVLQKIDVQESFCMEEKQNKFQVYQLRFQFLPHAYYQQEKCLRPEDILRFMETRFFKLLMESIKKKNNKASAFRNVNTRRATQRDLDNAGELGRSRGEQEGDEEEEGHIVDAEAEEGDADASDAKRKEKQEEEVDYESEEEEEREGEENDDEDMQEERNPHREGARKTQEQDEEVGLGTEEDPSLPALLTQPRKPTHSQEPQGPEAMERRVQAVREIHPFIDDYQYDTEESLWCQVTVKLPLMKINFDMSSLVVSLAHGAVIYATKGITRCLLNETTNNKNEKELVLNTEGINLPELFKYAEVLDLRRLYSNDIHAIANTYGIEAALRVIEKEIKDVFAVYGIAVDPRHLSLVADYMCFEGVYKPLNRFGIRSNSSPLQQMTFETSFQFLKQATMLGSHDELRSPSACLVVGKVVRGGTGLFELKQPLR
Chain of UniProt Q86T03 (Q86T03 whole entry, looked up): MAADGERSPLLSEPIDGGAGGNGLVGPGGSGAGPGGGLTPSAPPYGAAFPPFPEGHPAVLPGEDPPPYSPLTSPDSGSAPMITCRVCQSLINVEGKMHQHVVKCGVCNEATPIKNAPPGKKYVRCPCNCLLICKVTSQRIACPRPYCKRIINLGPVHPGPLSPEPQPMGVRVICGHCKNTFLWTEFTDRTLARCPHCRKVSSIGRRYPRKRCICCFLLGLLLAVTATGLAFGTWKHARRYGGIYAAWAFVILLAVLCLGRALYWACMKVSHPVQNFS

These targets were tested with CC1=C2C(=CC=C1)N=C(N(C2=O)C3=CC=CC=C3C)CN4C=NC5=C(N=CN=C54)N (assay: log2 fold change, soluble protein after heating vs DMSO (PISA); higher = thermal stabilisation; K562 cells, 10 uM, 30 min; active = over 0.2 and 3.5 SD of the protein, either way, in both replicates (recomputed)).
Outline: (§1)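 For each measurement, 10 μM compound was applied for 30 min to K562 cells at 2×10^6 cells/mL. Aliquots were heated for 3 min across 48°C-58°C, pooled, and extracted in PBS with 0.5% NP-40 at 4°C; the supernatant after 21,000xg for 90 min was soluble protein. This was quantified by TMTpro 16plex LC-MS/MS with channel sums equalised, and thermal stability was reported relative to control samples from duplicates, on a log2 fold-change scale.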
In the case of PSMD1 (UniProt Q99460), the log2 fold change is reported as -0.058.
PIP4K2A (UniProt P48426) was tested, and the log2 fold change was 0.049.
With PDE4A (UniProt P27815) the log2 fold change was 0.102.
PPP1R12A (UniProt O14974) was tested, and the log2 fold change was 0.047.
PIP4P1 isoform 2 (UniProt Q86T03) gave a log2 fold change of -0.118.
Work on PIP4P2 (UniProt Q8N4L2) yielded a log2 fold change of -0.066.
Target POLR1A (UniProt O95602) has a log2 fold change of -0.044.
With RAB11FIP1 (UniProt Q6WKZ4) the log2 fold change was 0.086.
In the case of PC (UniProt P11498), the log2 fold change is reported as 0.111.
With PTGR2 (UniProt Q8N8N7) the log2 fold change was 0.581 (active).
Target PRKAG1 isoform 3 (UniProt P54619) has a log2 fold change of 0.019.
Work on PTPA (UniProt Q15257) yielded a log2 fold change of 0.005.
PARP1 (UniProt P09874) was tested, and the log2 fold change was 0.182.
Target PRKAA1 isoform 2 (UniProt Q13131) has a log2 fold change of 0.024.
PRKCA (UniProt P17252) gave a log2 fold change of 0.14.

These targets were tested with Cc1sc2c(c1C)C(c1ccc(Cl)cc1)=N[C@@H](CC(=O)OC(C)(C)C)c1nnc(C)n1-2 in the same assay as above.
Outline: as §1
PPIL4 (UniProt Q8WUA2) showed a log2 fold change of 0.039.
PHF5A (UniProt Q7RTV0) gave a log2 fold change of 0.002.
With PPP6R1 (UniProt Q9UPN7) the log2 fold change was 0.005.
Work on POP1 (UniProt Q99575) yielded a log2 fold change of 0.017.
PSMB4 (UniProt P28070) was tested, and the log2 fold change was -0.009.
Target PRKCG (UniProt P05129) has a log2 fold change of -0.017.
Work on PPIL2 (UniProt Q13356) yielded a log2 fold change of -0.019.
PMM2 (UniProt O15305) gave a log2 fold change of 0.06.
With PLCB3 (UniProt Q01970) the log2 fold change was -0.048.
PRG4 (UniProt Q92954) was tested, and the log2 fold change was -0.309.
With PSMC4 (UniProt P43686) the log2 fold change was 0.006.
With PSMC3 (UniProt P17980) the log2 fold change was 0.
PCBP2 (UniProt F8VRH0) was tested, and the log2 fold change was 0.085.
Target PBX2 (UniProt P40425) has a log2 fold change of 0.051.
Work on PRKAR1B (UniProt P31321) yielded a log2 fold change of 0.019.
Target PRUNE1 (UniProt Q86TP1) has a log2 fold change of 0.
With PSMD1 (UniProt Q99460) the log2 fold change was -0.017.
In the case of PIP4K2A (UniProt P48426), the log2 fold change is reported as 0.033.
PDE4A (UniProt P27815) was tested, and the log2 fold change was -0.112.
Work on PPP1R12A (UniProt O14974) yielded a log2 fold change of 0.035.
For PIP4P1 isoform 2 (UniProt Q86T03), the log2 fold change was -0.002.
Work on PIP4P2 (UniProt Q8N4L2) yielded a log2 fold change of -0.017.
For POLR1A (UniProt O95602), the log2 fold change was 0.096.
In the case of RAB11FIP1 (UniProt Q6WKZ4), the log2 fold change is reported as -0.006.
Work on PC (UniProt P11498) yielded a log2 fold change of 0.025.
In the case of PTGR2 (UniProt Q8N8N7), the log2 fold change is reported as -0.043.
In the case of PRKAG1 isoform 3 (UniProt P54619), the log2 fold change is reported as -0.011.
PTPA (UniProt Q15257) was tested, and the log2 fold change was -0.041.
In the case of PARP1 (UniProt P09874), the log2 fold change is reported as -0.069.
PRKAA1 isoform 2 (UniProt Q13131) gave a log2 fold change of 0.004.
Target PRKCA (UniProt P17252) has a log2 fold change of 0.002.

Each target was assayed with c1ccc([C@@H]2C[C@H]2NC2CCNCC2)cc1 in the same assay as above.
Outline: as §1
In the case of PPIL4 (UniProt Q8WUA2), the log2 fold change is reported as 0.016.
Work on PHF5A (UniProt Q7RTV0) yielded a log2 fold change of 0.018.
For PPP6R1 (UniProt Q9UPN7), the log2 fold change was 0.001.
POP1 (UniProt Q99575) was tested, and the log2 fold change was -0.01.
Target PSMB4 (UniProt P28070) has a log2 fold change of 0.03.
PRKCG (UniProt P05129) was tested, and the log2 fold change was 0.077.
Work on PPIL2 (UniProt Q13356) yielded a log2 fold change of -0.011.
Work on PMM2 (UniProt O15305) yielded a log2 fold change of 0.009.
PLCB3 (UniProt Q01970) showed a log2 fold change of -0.062.
PRG4 (UniProt Q92954) was tested, and the log2 fold change was -0.033.
PSMC4 (UniProt P43686) gave a log2 fold change of 0.001.
PSMC3 (UniProt P17980) showed a log2 fold change of 0.
In the case of PCBP2 (UniProt F8VRH0), the log2 fold change is reported as 0.026.
For PBX2 (UniProt P40425), the log2 fold change was -0.016.
PRKAR1B (UniProt P31321) showed a log2 fold change of -0.061.
PRUNE1 (UniProt Q86TP1) was tested, and the log2 fold change was -0.007.
Work on PSMD1 (UniProt Q99460) yielded a log2 fold change of 0.
Target PIP4K2A (UniProt P48426) has a log2 fold change of -0.024.
PDE4A (UniProt P27815) was tested, and the log2 fold change was 0.201.
For PPP1R12A (UniProt O14974), the log2 fold change was -0.008.
Target PIP4P1 isoform 2 (UniProt Q86T03) has a log2 fold change of 0.05.
PIP4P2 (UniProt Q8N4L2) showed a log2 fold change of -0.018.
POLR1A (UniProt O95602) showed a log2 fold change of -0.015.
For RAB11FIP1 (UniProt Q6WKZ4), the log2 fold change was 0.046.
With PC (UniProt P11498) the log2 fold change was -0.021.
With PTGR2 (UniProt Q8N8N7) the log2 fold change was -0.091.
PRKAG1 isoform 3 (UniProt P54619) showed a log2 fold change of -0.017.
Work on PTPA (UniProt Q15257) yielded a log2 fold change of -0.003.
In the case of PARP1 (UniProt P09874), the log2 fold change is reported as -0.101.
PRKAA1 isoform 2 (UniProt Q13131) showed a log2 fold change of 0.019.
PRKCA (UniProt P17252) was tested, and the log2 fold change was -0.038.
